# Only some compounds are listed: those with a hit (about 1.9% of all), similar ones and a draw of the others.
# BJeLR lethal = kills HRASV12-expressing BJeLR cells. BJeLR (HRASV12) viability, CellTiter-Glo ATP luminescence, 48 h. inhibition, % (no concentration beside the values). hit rate 0.17% among 300,000. AID 1554; in the data active = inhibition above about 50%; inconclusive = no clear call, values can overlap the other calls
# PfHsp40 rescue = restores yeast growth despite PfHsp40 toxicity; S. cerevisiae expressing PfHsp40, growth rescue, ATP luminescence; growth rescue, % at 12.5 µM; hit rate 0.68% among 340,000; in the data active = growth rescue above about 28%, passing the limit was not always enough; inconclusive = no clear call, values can overlap the other calls;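 note: yeast W303a lacking pdr1 and pdr3 grown in galactose medium; growth measured after three days at 30 °C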
# RecA splice inh = blocks M. tuberculosis RecA intein splicing. cell-free RecA intein splicing, fluorescence. inhibition, % (test concentration not listed). hit rate 0.75% among 290,000. AID 2221; in the data active = inhibition above about 30%; inconclusive = no clear call, values can overlap the other calls;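 note: 0% = vehicle wells and 100% = reference inhibitor control wells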
# Target sequence (P9WHJ3 whole entry, looked up, canonical isoform): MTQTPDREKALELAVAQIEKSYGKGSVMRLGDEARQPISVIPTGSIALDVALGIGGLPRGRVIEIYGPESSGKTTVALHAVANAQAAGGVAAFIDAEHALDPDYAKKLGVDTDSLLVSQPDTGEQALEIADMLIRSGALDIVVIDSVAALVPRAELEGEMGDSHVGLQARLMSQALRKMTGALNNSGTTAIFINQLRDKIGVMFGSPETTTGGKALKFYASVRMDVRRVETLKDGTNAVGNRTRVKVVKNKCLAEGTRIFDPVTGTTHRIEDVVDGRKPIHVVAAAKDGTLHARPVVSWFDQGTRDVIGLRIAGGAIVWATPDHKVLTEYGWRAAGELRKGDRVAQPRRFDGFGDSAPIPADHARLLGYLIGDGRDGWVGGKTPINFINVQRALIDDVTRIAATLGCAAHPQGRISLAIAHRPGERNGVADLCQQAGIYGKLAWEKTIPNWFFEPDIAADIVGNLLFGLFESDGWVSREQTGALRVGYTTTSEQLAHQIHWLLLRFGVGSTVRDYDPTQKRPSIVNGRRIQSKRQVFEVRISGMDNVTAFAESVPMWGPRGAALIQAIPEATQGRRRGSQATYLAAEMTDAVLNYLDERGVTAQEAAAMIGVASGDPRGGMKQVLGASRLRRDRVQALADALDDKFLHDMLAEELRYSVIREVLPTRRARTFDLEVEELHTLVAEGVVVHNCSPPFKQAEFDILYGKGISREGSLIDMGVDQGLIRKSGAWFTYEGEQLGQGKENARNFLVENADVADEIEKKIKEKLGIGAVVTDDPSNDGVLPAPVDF
# PrPC TRFRET = reduces human prion protein on the cell surface | P04156 | cell surface PrPC, TR-FRET read-out | inhibition, % at 13.8 µM | hit rate 0.43% among 370,000 | AID 720596; in the data active = inhibition above about 24%; note: 0% = median of the test wells and 100% = reference compound wells
# SSB-PriA inh = blocks PriA binding to SSB C-terminal tail | AlphaScreen SSBct-PriA binding, biotinylated peptide | inhibition, % at 33 µM | hit rate 0.6% among 430,000 | AID 1272365; in the data active = inhibition mostly above about 37%, no sharp cut-off; inactive = mostly below about 20%;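 note: plate controls were negative control peptide for no effect and reference peptide for full effect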
# PrP 5UTR inh = inhibition of PrP 5' UTR reporter expression; cell-based PrP 5' UTR mRNA reporter, plate reader; inhibition, % (no concentration beside the values); hit rate 0.35% among 340,000; AID 488862; in the data active = inhibition above about 52%; note: 0 = median of the neutral control wells
# GFP chromo cs = counter-screen GFP chromophore formation inhibition; shares compounds with RecA splice inh; cell-free GFP chromophore formation, fluorescence; EC50, µM; hit rate 83% among 2,100; AID 434968; call rule not given here
# An asterisk follows results filed as active; i = inactive; ? = inconclusive; . = no result shown.
SMILES,BJeLR lethal,PfHsp40 rescue,RecA splice inh,PrPC TRFRET,SSB-PriA inh,PrP 5UTR inh,GFP chromo cs
COc1ccccc1OCC(=O)NC[C@@H](c1ccsc1)N1CCN(C)CC1,.,.,.,.,-6,.,.
COC(=O)c1sccc1S(=O)(=O)NCCc1nc(-c2ccco2)cn1C,.,.,.,.,10,.,.
Cc1ccc(NC(=O)CN2CCC(C(=O)NC3CCN(Cc4ccccc4)CC3)CC2)cc1,.,.,.,.,-19,.,.
CN(N)C(=S)Nc1ccc(Cl)cc1,7,0,31*,-1,-2,4,>38
Oc1ccc(N=Nc2ccc(Br)cc2)c(O)c1,0,1,8,-6,-14,-59,.
O=c1[nH]cc(N=Cc2cc(Cl)cc(Cl)c2O)c(=O)[nH]1,-6,1,77*,-1,-5,-8,13*
CC(C)C(=O)N1CCc2ccc(NC(=O)c3ccc(F)cc3Cl)cc2C1,.,.,.,.,-12,.,.
Cc1ccccc1-c1cc2c(nn1)-c1ccccc1C2=O,0,1,75*,-18,12,-42,13*
Cc1ccc(S(=O)(=O)/C(C#N)=C/N2CCC(C(N)=O)CC2)cc1C,.,.,.,.,2,.,.
CS(=O)(=O)c1cccc(-c2nnc(NC(=O)CN3C(=O)c4ccccc4C3=O)o2)c1,.,.,.,.,-17,.,.
CC(=NN1CCN(c2ccc(Cl)cc2)CC1)c1cccc([N+](=O)[O-])c1,.,.,.,.,-2,.,.
Cc1[nH]n(-c2ccccc2)c(=O)c1C(c1cccc([N+](=O)[O-])c1)c1c(C)[nH]n(-c2ccccc2)c1=O,-5,1,85*,-8,22,-28,4.8*
CN(CCc1cnn(C)c1)C(=O)C1CCC(=O)N(CC2CCCCC2)C1 (stereo unspecified),-4,1,46*,2,-24,-15,>38
COc1ccc(N2CCCS2(=O)=O)cc1NC(=O)c1cccc(C(F)(F)F)c1,.,.,.,.,-14,.,.
COc1ccc(C2CC(c3cccs3)=NN2C(=O)CCl)cc1OC (stereo unspecified),44,0,77*,-4,-16,-6,4.5*
CC(C)(C)OC(=O)N/N=C\c1ccc(OC(=O)c2ccco2)cc1,8,1,43*,-10,.,-57,>38
CCN(CC)CCN(C(=O)c1ccc(S(=O)(=O)N(CC)Cc2ccccc2)cc1)c1nc2cc(OC)ccc2s1,.,.,.,.,6,.,.
Cc1cccc(NC(=O)N2CCN(Cc3nc(-c4cccs4)cs3)CC2)c1,.,.,.,.,2,.,.
Cc1nn(C)cc1C1Nc2ccccc2C(=O)N1O (stereo unspecified),-1,0,-2,0,-4,-8,.
Cc1ccccc1CS(=O)(=O)c1snnc1C,-10,1,44*,4,-19,-26,>38
COC(=O)COc1ccc(C(c2c(C)[nH][nH]c2=O)c2c(C)[nH][nH]c2=O)cc1,-6,0,98*,-11,-7,-19,0.69*
CC1=CC(=Nc2c(C)n(C)n(-c3ccccc3)c2=O)C=CC1=O,2,.,57*,.,.,.,27*
CCOC1(N=C(C)NS(=O)(=O)c2ccc(Cl)cc2)C(C)=CC(=O)C=C1C,.,.,.,.,-16,.,.
CCS(=O)(=O)NCc1ccc2c(c1)cc(C)n2C,-11,0,23,-6,10,-28,.
O=[N+]([O-])c1ccc(O)c2ncccc12,41,?,43*,-36,133*,-21,25*
SMILES,BJeLR lethal,PfHsp40 rescue,RecA splice inh,PrPC TRFRET,SSB-PriA inh,PrP 5UTR inh,GFP chromo cs
COc1cccc(/C=C2\SC(=S)N(CCCC(=O)N(CCO)c3ccccc3)C2=O)c1,55*,1,37*,-2,21,8,32*
O=C(CSc1nc2sc3c(c2c(=O)n1-c1ccccc1)CCC3)Nc1nsc(-c2ccc(Cl)cc2)n1,.,.,.,.,-19,.,.
O=C1C=Cc2ccccc2C1=O,-10,0,39*,.,.,-22,9.1*
O=C(Nc1nc(-c2ccccc2)cs1)C1COc2ccccc2O1 (stereo unspecified),6,1,15,1,-5,-15,.
O=C(O)C(=Cc1ccncc1)c1cccc2ccccc12,.,.,.,-1,.,.,.
O=C(NC1C(=O)NNC1c1ccc(Cl)cc1)c1ccc(F)cc1 (stereo unspecified),-7,2,70*,-7,0,-14,30*
O=C1C(Cl)=C(Nc2ccc(O)cc2)C(=O)c2ccccc21,3,-2,95*,-38,5,-48,2.5*
Cc1cc(Nc2ccc(Br)cc2)n2ncc(-c3ccccc3)c2n1,.,.,.,.,-22,.,.

# Compound activity: PubChem, several laboratories
